Assay outcomes (PubChem)
WRN inhibitor – blocks human WRN helicase; WRN helicase unwinding, fluorescent forked duplex, kinetic; Potency, µM (highest dose often 114 µM), for the others: top-dose activity change, negative = inhibition, most hits filed as inhibitors; AID 651768; hit rate 0.46% among 360,000; Q14191; note: potency is the fitted concentration of half-maximal effect; % is set by controls: 0 for no effect and ±100 for the full control effect; nearly all actives have a fitted effect of over 55% in size
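Primary qHTS, 1536-well format. 20 nM WRN + compound, 15 min RT; start with 100 nM forked fluorophore/quencher duplex, 2 mM ATP (final); kinetic read ex 525/em 598 nm.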
Pol eta inh – blocks human DNA polymerase eta activity. AID 588591. recombinant Pol eta, fluorescent DNA replication assay. hit rate 1.2% among 390,000. Q9Y253. Potency, µM (series often up to 114 µM), without a hit: top-dose activity change, negative = inhibition, most hits filed as inhibitors; note: potency is the fitted concentration of half-maximal effect; % is set by controls: 0 for no effect and ±100 for the full control effect
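Fluorescent replication assay: 50 nM final substrate added after a 15 min room-temperature compound preincubation with 10 nM enzyme. Signal taken at 0 min and again at 10 min.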
POLI inh – blocks human DNA polymerase iota activity; Pol iota fluorescent replication assay, 10 min; Potency, µM (series often up to 115 µM), for inactives: at the highest dose activity, negative = inhibition, actives largely listed as inhibitors; hit rate 1% among 390,000; AID 588590; note: potency is the fitted concentration of half-maximal effect
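Fluorescent replication assay read twice, at 0 min and 10 min after adding 50 nM (final) substrate. Enzyme (10 nM) and compounds were first incubated 15 min at room temperature; enzyme-free buffer wells were negative controls.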
Pol kappa inh – inhibitors of human DNA polymerase kappa; purified Pol kappa, fluorescent DNA synthesis assay, 10 min; Potency, µM (highest dose often 107 µM), for inactives: at the highest dose activity, negative = inhibition, usual class: inhibitors; hit rate 0.53% among 400,000; AID 588579; note: potency is the fitted concentration of half-maximal effect; % is set by controls: 0 for no effect and ±100 for the full control effect
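10 nM Pol kappa preincubated 15 min at room temperature with compounds, then reaction started with substrate at 50 nM final. Fluorescence read kinetically at 0 and 10 min; buffer-only wells served as negative control.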
PI5P4K alpha inh – PI5P4K alpha (human) kinase inhibition; P48426; hit rate 1.2% among 330,000; PI5P4Kalpha enzyme, ADP-Glo luminescence, 60 min; stronger effect = lower value; AID 652105; max response, %; active = max response of -50% or lower; inconclusive = between -30% and -50%; inactive = -30% or higher; note: value at the top dose of about 77 µM; % is set by controls: 0 for no effect and ±100 for the full control effect
Target sequence (P48426 whole entry, looked up): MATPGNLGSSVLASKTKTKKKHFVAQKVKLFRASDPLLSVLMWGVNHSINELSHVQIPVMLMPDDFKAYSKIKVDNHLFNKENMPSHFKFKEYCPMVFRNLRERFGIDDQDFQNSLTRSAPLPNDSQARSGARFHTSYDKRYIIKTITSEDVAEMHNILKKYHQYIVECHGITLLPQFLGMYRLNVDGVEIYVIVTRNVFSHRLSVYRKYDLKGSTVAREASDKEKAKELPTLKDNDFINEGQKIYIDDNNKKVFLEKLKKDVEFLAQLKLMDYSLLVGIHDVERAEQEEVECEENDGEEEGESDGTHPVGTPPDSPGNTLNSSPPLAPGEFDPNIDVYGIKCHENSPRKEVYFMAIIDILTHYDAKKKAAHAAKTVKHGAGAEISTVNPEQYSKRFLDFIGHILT
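ADP-Glo luminescence end-point read after a 60 min room-temperature kinase reaction of PI5P4Kalpha plus substrate, initiated with ATP at 5 microM final. Buffer: 0.038 M HEPES pH 7.4, EGTA, 0.1% CHAPS, 5% DMSO.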
POLB inh – blocks human DNA polymerase beta activity. Pol beta primer extension/strand displacement, fluorescence kinetic. P06746. hit rate 1.3% among 340,000. Potency, µM (titrated, usually from 114 µM), for inactives: at the highest dose activity change, negative = inhibition, most hits filed as inhibitors; note: potency is the fitted concentration of half-maximal effect; % is set by controls: 0 for no effect and ±100 for the full control effect
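Homogeneous kinetic assay of primer extension and strand displacement by 10 nM Pol beta, preincubated 15 min at room temperature with compound before 50 nM substrate (final) was added. Read at 0 and 10 min; four-parameter Hill fit.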
Active calls of the source: *; u = inconclusive; x = not tested or not shown; [ ] = another dose, or the depositor's remark. Sampled rows, rich in hits. Any-hit rate of the full collection: about 2.8%. Unless noted, calls come from the whole dose curve; as a rule, active = well fitted curve in the direction sought with a large enough effect; inconclusive = small, poorly fitted or top-dose-only effect, or another doubt; inactive = no such curve, though single readings can be large; an effect the other way counts as inactive or inconclusive.

SMILES	WRN inhibitor	Pol eta inh	POLI inh	Pol kappa inh	PI5P4K alpha inh	POLB inh
O=C(CCN1C(=O)/C(=C/c2ccc(F)cc2)SC1=S)Nc1cc([N+](=O)[O-])ccc1O	-4%	0%	u	-9%[60.1 µM]	2	45µM*
O=C(O)CCC(=O)N1N=C(c2ccco2)CC1c1ccco1 (stereo unspecified)	-2%[11.6 µM]	u	50µM*	u	1	9%
C[C@H]1c2cccc(O)c2C(O)=C2C(=O)C3(O)C(O)=C(C(N)=O)C(=O)[C@@H](N(C)C)[C@@H]3[C@@H](O)[C@@H]21 (stereo partly specified)	3%	-8%	-13%	1%	-2	x
CC1CCC(NC(=O)c2ccc3c(c2)N(Cc2cccc(F)c2)C(=O)c2ccccc2S3)CC1 (stereo unspecified)	x	u	89µM*	-15%[60.1 µM]	x	-30%
CN(C)c1ccc(/C=C/c2ccnc3c(-c4ccccc4)cccc23)cc1	x	x	-6%	-3%	x	x
CCc1ccc(S(=O)(=O)Nc2ccc(O)c3ccccc23)cc1	1%	2%	u	-13%	u	11%
O=C(Oc1csc(=S)n1C(=O)c1ccccc1)c1ccccc1	-52%	-1%	15%	-29%	-75*	5%
CC(=O)c1ccc(NC(=S)N2CCN(c3ccccn3)CC2)cc1	5%	89µM*	22%	-1%	0	18%
C=C/C(C)=C/CC1C(=C)CCC2C(C)(C(=O)O)CCCC12C (stereo unspecified)	u	7.1µM*	u	16µM*	u	u
O=C(CC1SC(=O)N(c2ccccc2)C1=O)Nc1ccc(Br)cc1 (stereo unspecified)	u	-18%	84%	-6%	-13	-2%
COCc1cccc(-c2csc(C(C)(O)c3ccccc3)n2)c1 (stereo unspecified)	-2%	x	x	x	-2	x
CN(c1ccccc1)S(=O)(=O)c1nnc(NC(=O)COc2ccccc2)s1	-7%[11.6 µM]	u	79µM*	-15%	-30	u
Cc1ccc(C2=NN3C(C2)c2ccccc2OC32C(=O)Nc3ccccc32)cc1 (stereo unspecified)	-30%	-15%	23%	-26%	-53*	40%
COc1ccc(S(=O)(=O)CC(=O)c2cc3cccc(C)c3oc2=O)cc1	-28%	50µM*	u	-25%	u	u
COC(=O)CCCCCN1C(=O)NC(c2ccccc2)C(C(=O)OCc2ccccc2)=C1C (stereo unspecified)	-5%	-18%	-2%	-10%	1	-20%
Cc1ccc(-c2onc3ccc(C(=O)/C=C/N(C)C)cc23)cc1	-12%	-26%	0%	-20%	u	u
O=C(O)CN1C(=O)/C(=C\c2cccc(OCc3ccccc3)c2)SC1=S	-9%	-17%	-28%	-17%	-1	-1%
CN=c1scc(C)n1/N=C/c1cc(Br)c(O)c(OC)c1	-5%	-8%	168%	-4%	-6	1%
Cc1ccccc1NS(=O)(=O)c1nnc(NC(=O)C(C)C)s1	-8%	-17%	19%	0%	5	11%
CC(=O)N1CCOc2ccc(S(=O)(=O)NCc3ccc(F)cc3)cc21	-5%[11.6 µM]	56µM*	71µM*	-42%	u	100µM*
CNc1ccc(Br)cc(C(=O)/C=C/c2ccc(OC)cc2)c1=O	-8%[11.6 µM]	u	u	-17%	-25	28µM*
O=C(NCc1ccncc1)c1ccc2nc([C@@H]3O[C@H](CO)[C@H](O)[C@H](O)[C@H]3O)[nH]c2c1	-1%	x	x	x	1	x
COc1ccc(C)cc1-n1c(SCC(=O)Nc2cccc(C(=O)O)c2)nc2ccccc2c1=O	-12%	2%	-18%	-28%	-81*	6%
Nc1ccc2nn(-c3cc([N+](=O)[O-])ccc3O)nc2c1	11%	45µM*	24%	-24%	-29	6%
O=C(O)c1ccc(N/N=C/c2ccc(-c3ccc(Br)cc3)o2)cc1	-27%	-1%	u	-37%	-3	u
Cc1ccc(C(=O)O)cc1NC(=S)NC(=O)c1ccc(-c2ccc(Cl)cc2)o1	-8%[11.6 µM]	50µM*	-9%	-12%	2	23%
Cc1ccc(C(=O)ONc2ccc(N=O)cc2)cc1	-24%	-5%	68%	-5%	-7	12%
O=C1C[C@@H](c2ccc(O)c(O)c2)Oc2c1ccc(O[C@@H]1O[C@H](CO)[C@@H](O)[C@H](O)[C@H]1O)c2O	x	x	x	2.7µM*	x	x
